Sampled rows, rich in hits. Any-hit rate of the full collection: about 19%.
TDP1 cell noCPT – qHTS for Inhibitors of human tyrosyl-DNA phosphodiesterase 1 (TDP1): qHTS in cells in absence of CPT | DT40 Tdp1-/- hTDP1 cells, no CPT, ATP luminescence, 48 h | Potency, µM (doses to about 46.2 µM), inactives show top-dose activity change, negative = growth inhibition, usual class: inhibitors | 420,000 tested, 15% active | AID 686978, 2013; also: potency is read from the fitted curve at half-maximal effect; % is scaled to controls: 0 for no effect and ±100 for the full control effect; nearly all actives have a fitted effect of over 55% in size
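DT40 Tdp1-/-;hTDP1 cells, no CPT (DMSO vehicle only), 400 cells/well; compounds pin-transferred; ≥48 hr, 37 °C; CellTiter-Glo 30 min RT dark, luminescence read.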
IL-1B inflam inh – inflammasome signaling inhibition, IL-1 beta readout; THP-1 LPS/ATP IL-1B secretion, AlphaLISA, 16 h; active compounds read low; activity change, % at 57.5 µM; 360,000 tested, 4.7% active; AID 743279; in the data active = activity change below about -50%; inconclusive = mostly about -30% to -49%; also: % is scaled to controls: 0 for no effect and ±100 for the full control effect
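THP-1 cells pretreated 1 hr with compounds (up to 57.5 uM final), then stimulated with LPS (250 ng/mL final) plus ATP (1.25 mM final); secreted IL-1B measured by AlphaLISA after 16 hr, decreased signal indicating inhibition.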
DT40 TDP1 CPT – growth inhibition of DT40 Tdp1-/-;hTDP1 cells with camptothecin (screen for TDP1 inhibitors); chicken DT40 Tdp1-/-;hTDP1 cells + 20 nM CPT, ATP luminescence, 48 h; 420,000 tested, 12% active; Potency, µM (titrated, usually from 46.2 µM), without a hit: top-dose activity change, negative = growth inhibition, usual class: inhibitors; also: potency is read from the fitted curve at half-maximal effect; % is scaled to controls: 0 for no effect and ±100 for the full control effect; nearly all actives have a fitted effect of over 55% in size
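Cell growth measured by CellTiter-Glo luminescence after a minimum 48 h, 37 C compound exposure with 20 nM CPT in Tdp1-knockout DT40 cells stably expressing hTDP1, seeded 400/well; qHTS titration format.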
TGFb SMAD3 inh – TGF-b pathway inhibition | HepG2 CAGA-GFP TGF-b/SMAD3 reporter, GFP fluorescence, 18 h; TGF-beta stimulated, 500 pg/mL final | Potency, µM (highest dose often 46.1 µM), inactives show at the top dose activity, negative = inhibition, hits mostly inhibitors | 410,000 tested, 1.2% active | AID 588855; also: potency is read from the fitted curve at half-maximal effect; % is scaled to controls: 0 for no effect and ±100 for the full control effect; nearly all actives have a fitted effect of over 65% in size
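HEPG2 CAGA-GFP reporter cells (1000/well, DMEM with 1% FBS) received compounds, then recombinant TGF-beta at 500 pg/mL final for 18 hours at 37 degrees C. Per-cell GFP summed per well was normalised to unstimulated and stimulated DMSO controls before curve fitting.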
S-ASM inh – inhibitors of human secretory acid sphingomyelinase; P17405; placental ASM, HMU-PC fluorogenic substrate, 60 min; Potency, µM (top dose mostly 57.5 µM), inactives show top-dose activity change, negative = inhibition, actives largely listed as inhibitors; 340,000 tested, 0.006% active; AID 504937; also: potency is read from the fitted curve at half-maximal effect
Target sequence (P17405 47-631 limits assumed): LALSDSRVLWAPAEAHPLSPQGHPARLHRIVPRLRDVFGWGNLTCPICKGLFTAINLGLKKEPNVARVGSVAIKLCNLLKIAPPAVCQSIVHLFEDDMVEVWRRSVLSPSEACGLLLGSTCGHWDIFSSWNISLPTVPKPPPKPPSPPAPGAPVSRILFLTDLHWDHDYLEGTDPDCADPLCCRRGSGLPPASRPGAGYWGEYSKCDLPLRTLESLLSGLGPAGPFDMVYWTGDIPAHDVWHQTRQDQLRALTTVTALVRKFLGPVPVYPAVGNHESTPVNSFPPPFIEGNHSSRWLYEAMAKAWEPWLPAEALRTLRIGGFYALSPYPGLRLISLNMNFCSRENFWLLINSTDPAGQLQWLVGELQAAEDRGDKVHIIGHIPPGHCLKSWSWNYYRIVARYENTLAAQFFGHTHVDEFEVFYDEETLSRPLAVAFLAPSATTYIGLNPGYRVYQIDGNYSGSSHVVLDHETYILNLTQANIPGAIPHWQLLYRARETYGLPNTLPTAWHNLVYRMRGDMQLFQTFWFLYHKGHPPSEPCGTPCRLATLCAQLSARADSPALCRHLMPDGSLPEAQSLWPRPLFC
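Human placenta-derived ASM enzyme was preincubated with compound for 10 minutes at room temperature, then given fluorogenic substrate HMU-PC0 (9 uM final) for 60 minutes at 37 °C; a pH 10 stop preceded fluorescence reading at Ex 386/Em 447 nm.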
HepG2 tox – HepG2 cytotoxicity, counter-screen for TGF-b inhibitors; Potency, µM (series often up to 46.1 µM), without a hit: at the top dose activity change, negative = cytotoxicity, most hits filed as cytotoxic; AID 588856; 410,000 tested, 0.76% active; HepG2 CAGA-GFP viability, ATP luminescence, 18 h; also: potency is read from the fitted curve at half-maximal effect
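CellTiter-Glo luminescence gave cytotoxicity after 18 hours at 37 degrees C. The cells were HepG2 CAGA-GFP in 1% FBS DMEM, stimulated with 500 pg/mL TGF-beta after compound addition. %Activity was normalised to no-cell wells (complete cell-killing) and DMSO (no toxicity), and curves were fitted and classified.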
* = called active by the depositor; i = inactive; ? = inconclusive; / = no result given. Unless noted, calls follow the shape of the dose curve; as a rule, active = well fitted curve in the direction sought with a large enough effect; inconclusive = small, poorly fitted or top-dose-only effect, or another doubt; inactive = no such curve, though single readings can be large; an effect the other way counts as inactive or inconclusive.

SMILES	TDP1 cell noCPT	IL-1B inflam inh	DT40 TDP1 CPT	TGFb SMAD3 inh	S-ASM inh	HepG2 tox
Nc1nonc1C(=O)NCCNCc1cc(Br)ccc1OCc1ccc(F)cc1	10µM*	-65*	10µM*	-18%	0%	-47%
CCCCOc1ccc(N(CC(=O)NC2CCCCC2)C(=O)CCC(=O)Nc2ccccn2)cc1	-15%	-20	-29%	-3%	0%	6%
Cc1ccc(-c2ccc(S(=O)(=O)N3CC(C)OC(C)C3)cc2)cc1 (stereo not given)	?	7	0%	3%	-1%	-2%
Cc1cc(C)cc(N2CC(c3nc(-c4cccc(Cl)c4)no3)CC2=O)c1 (stereo not given)	-27%	/	?	?	/	-24%
COc1cc2ccccc2cc1C(=O)Nc1ccc2oc(-c3ccc(F)cc3Cl)nc2c1	-10%	/	-14%	-13%	/	-48%
Cc1ccc2oc3c(c(=O)c2c1)C(c1cccc(O)c1)N(CCCN1CCOCC1)C3=O (stereo not given)	?	/	?	-4%	/	-20%
CCOc1ccc(Br)cc1S(=O)(=O)Nc1ccc(NC(=O)c2ccccc2F)cc1	16µM*	-8	?	?	-19%	-64%
COc1cccc(-c2sc3ccccc3c2-c2ccc(OCCN3CCCC3)cc2)c1	8.2µM*	-23	9.2µM*	?	-28%	20µM*
CCOc1cc(CNC(=O)NC2COc3ccc(OC)cc3C2)cc(OCC)c1OCC (stereo not given)	?	/	?	-27%	/	-34%
O=C(CCCCCn1c(=S)[nH]c2ccc(N3CCOCC3)cc2c1=O)NCCc1ccccc1	-24%	39	3%	?	48%	2%
O=c1c2c(nc3c(-c4cccc(Br)c4)c[nH]n13)CCCC2	-103%	-15	16µM*	25%	0%	-6%
COc1cccc(OCC(Cn2c(C)nc3ccccc32)OC(C)=O)c1 (stereo not given)	8.2µM*	-2	?	-1%	-2%	1%
Brc1ccc(C2=Nn3c(nnc3-c3n[nH]c4c3CCC4)SC2)cc1	0.92µM*	-16	0.92µM*	16%	?	-34%
Cc1ccc(C(=O)N(Cc2nnc(-c3ccccc3Cl)o2)C2CC2)o1	18µM*	-10	?	-3%	/	10µM*
O=[N+]([O-])c1cc(-c2ncccn2)c([N+](=O)[O-])s1	2.9µM*	-86*	2.3µM*	11µM*	1%	-96%
CCOC(=O)c1sc(NC(=O)c2cc(-c3ccccc3C)nc3ccccc23)c(C#N)c1C	7.3µM*	-83*	9.2µM*	?	?	-31%
CCSC1=N/C(=C\c2ccccc2)C(=O)N1c1ccc(OC)cc1	21µM*	-5	?	-1%	35%	-3%
COc1ccccc1/C=C/CN1CCCC(CO)(CCc2ccccc2)C1 (stereo not given)	?	-94*	21µM*	-23%	-1%	-39%
CCCn1nc(C(=O)Nc2nc(-c3ccccn3)cs2)c2ccccc2c1=O	2.3µM*	124	7.3µM*	?	-18%	-48%
CCCCCCOc1ccc(N2C(=O)CC(N3CCN(CCN=CC4C(=O)CC(C)(C)CC4=O)CC3)C2=O)cc1 (stereo not given)	23µM*	21	?	-1%	-7%	1%
Cc1c(Nc2nc3ccccc3nc2N2CCN(c3ccccc3)CC2)c(=O)n(-c2ccccc2)n1C	15µM*	-19	21µM*	17%	-9%	1%
N#CC1=C2SCN(C3CCCCC3)CN2C(=O)CC1c1c(F)cccc1Cl (stereo not given)	?	/	?	-22%	/	-36%
COc1ccc(C2=Nn3c(nnc3-c3ccncc3)SC2)cc1OC	?	?	?	45%	2%	-31%
Cn1cccc1/C=N/N1CCN(Cc2cccc3ccccc23)CC1	13µM*	?	?	?	-1%	1%
O=C(NCCC1=CCCCC1)c1ccc(Cl)c(S(=O)(=O)Nc2ccccc2)c1	-26%	19	-23%	13µM*	-13%	-43%
SMILES	TDP1 cell noCPT	IL-1B inflam inh	DT40 TDP1 CPT	TGFb SMAD3 inh	S-ASM inh	HepG2 tox
N#Cc1ccc(C(=O)Nc2cc(-c3ccccc3)nn2-c2ccccc2)cc1	-28%	-17	?	-21%	-2%	-14%
COc1ccc(Nc2nc(Cl)nc(Nc3ccc(OC)cc3)n2)cc1	?	-24	-6%	-12%	1%	3%
COc1ccc(-c2n[nH]c3c2C(c2ccc(O)cc2)N(c2ccc(Br)cc2)C3=O)cc1 (stereo not given)	?	/	18µM*	?	/	-28%
CC(C)(C)C(=O)NNC(=O)C1CC1(c1ccccc1)c1ccccc1 (stereo not given)	-6%	0	-1%	10%	2%	11%
Nc1cc(S(=O)(=O)c2ccc(N3CCCCC3)c(N)c2)ccc1N1CCCCC1	12µM*	40	9.2µM*	?	/	-31%
CN(C)S(=O)(=O)c1ccc(Cl)c(C(=O)Nc2nc3ccccc3[nH]2)c1	-23%	-7	-24%	-16%	-2%	-11%
CC(=O)NCCNc1nc(NC(C)C)nc2cc(-c3ccccc3)sc12	?	/	23µM*	-7%	/	-28%
CC1(C(=O)NCc2cccs2)Cc2c(-c3cccc(C(F)(F)F)c3)ccnc2O1 (stereo not given)	2.9µM*	62	3.3µM*	?	/	-15%
Cc1c(C(=O)Nc2cc(S(=O)(=O)N3CCOCC3)ccc2N2CCOCC2)oc2ccccc12	?	-8	18µM*	-6%	-8%	-1%
CC(=O)c1ccc(NC(=O)CSc2nc(Nc3ccccc3)nc(N3CCOCC3)n2)cc1	?	i	?	15%	-16%	-3%
Cc1c(C(=O)O)sc(S(=O)(=O)N2CCN(C(=O)Cc3ccc(F)cc3)CC2)c1C(=O)O	-22%	0	-12%	?	8%	-27%
Cc1ccc(-c2cn3cccnc3n2)cc1	-10%	-24	12%	1%	i	2%
O=C(N/N=C/c1cn(-c2ccccc2)nc1-c1cc2ccccc2o1)c1ccccc1Br	15µM*	1	4.6µM*	1%	-6%	-3%
COc1cccc(CNC(=O)c2ccc(Cl)c(S(=O)(=O)N3CCOCC3)c2)c1	4.1µM*	-8	-12%	-12%	-1%	-60%
O=S(=O)(NCC1CN(S(=O)(=O)c2c(F)cccc2F)C1)c1ccc2c(c1)OCCO2	/	/	/	-18%	6%	-11%
C=CC[C@@H](CC(=O)N[C@@H](CO)Cc1ccccc1)C(=O)N[C@@H](COC(=O)[C@@H](CC=C)Cc1ccc(F)cc1)Cc1c[nH]c2ccccc12	21µM*	-51*	16µM*	-29%	-4%	-28%
Cc1ccc(-c2nc3nc(C)cc(Nc4ccccc4O)n3n2)cc1	/	/	/	10%	/	9%

Compound activity (PubChem)
